# Measured values as given in PubChem BioAssay (Tox21).
# Several values for one entry are separate records, joined by “and”; a condition that tells them apart may be missing. Equal values may be shown once. Results filed as inconclusive are left out. Where a call stands in place of a potency, no number is given. Some compounds were tested as several samples or in several runs, with calls that do not always agree. Activity calls are given as the source filed them. Unless noted, the call rests on the fitted dose curve; in most records, active means well fitted curve in the direction sought with a large enough effect in the repeat runs; inconclusive means weak or mixed curves; inactive means no such curve, though single readings can be large; an effect the other way counts as inactive or inconclusive.
# Tests used:
# [1] = qHTS assay to identify small molecule antagonists of the vitamin D receptor (VDR) signaling pathway - cell viability counter screen (AID 743225); further: nearly all actives have a fitted effect of over 50% in size; further: potency means the concentration at half of the fitted maximal effect
# In short: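 HEK293T VDR-bla; cpd + 1a,25-(OH)2D3 3 nM final, 16 h 37C/5% CO2; B/G FRET substrate 2 h RT; then CellTiter-Glo 30 min RT, luminescence.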
# [2] = qHTS assay to identify small molecule agonists of the endoplasmic reticulum stress response signaling pathway (AID 1159516; active means well fitted activation curve with a large enough effect in the signal ratio in the repeat runs, not every such curve was filed as active; the % refers to the signal ratio)
# In short: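 Read-out is beta-lactamase cleavage of a FRET substrate (405 nm excitation; 460 and 530 nm emissions) in ESRE-bla HeLa cells after a 5 hr compound exposure at 37 C. Substrate incubation ran 2 hr at room temperature.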
# [3] = qHTS assay to identify small molecule agonists of the endoplasmic reticulum stress response signaling pathway - cell viability counter screen (AID 1159517; calls by dose curve; further: nearly all actives have a fitted effect of over 50% in size; further: potency means the concentration at half of the fitted maximal effect;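 on activity change, negative = cytotoxicity: HeLa cells carrying an ER stress response element beta-lactamase reporter; series mostly up to about 61 µM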)
# In short: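 HeLa cells carrying an ESRE-driven beta-lactamase reporter receive compound for 5 hr at 37 C. Cell viability is then gauged with CellTiter-Glo by luminescence, 30 min at room temperature.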
# [4] = qHTS assay to identify small molecule antagonists of the retinoid-related orphan receptor gamma (ROR-gamma) signaling pathway - cell viability counter screen (AID 1159520); further: nearly all actives have a fitted effect of over 50% in size; further: potency means the concentration at half of the fitted maximal effect
# In short: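 Cytotoxicity was read from cellular ATP (CellTiter-Glo luminescence) after 16 hr at 37 C with 1 uM doxycycline induction. The inducer was added 2 hr after compound transfer to Tet-on ROR gamma CHO cells.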
# [5] = qHTS assay to identify small molecule agonists of the AP-1 signaling pathway - cell viability counter screen (AID 1159525; calls by dose curve; further: nearly all actives have a fitted effect of over 55% in size; further: potency means the concentration at half of the fitted maximal effect)
# In short: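 Luminescent ATP readout (Cell Titer Glo, 30 min RT), normalised to DMSO and tetra n-octyl ammonium bromide controls. Cells were ME-180 AP-1-bla in 0.5% dialyzed FBS Opti-MEM, with a 5 h, 37 °C compound exposure.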
# [6] = qHTS assay to identify small molecule agonists of the AP-1 signaling pathway (AID 1159526; calls by dose curve; further: potency means the concentration at half of the fitted maximal effect)
# [7] = molecular target: Retinoic acid receptor RXR-alpha (Homo sapiens) (UniProt P19793); assay: qHTS assay to identify small molecule agonists of the RXR signaling pathway (AID 1159527; calls by dose curve; further: nearly all actives have a fitted effect of over 35% in size)
# Chain of Retinoic acid receptor RXR-alpha (Homo sapiens) (P19793 whole entry, looked up): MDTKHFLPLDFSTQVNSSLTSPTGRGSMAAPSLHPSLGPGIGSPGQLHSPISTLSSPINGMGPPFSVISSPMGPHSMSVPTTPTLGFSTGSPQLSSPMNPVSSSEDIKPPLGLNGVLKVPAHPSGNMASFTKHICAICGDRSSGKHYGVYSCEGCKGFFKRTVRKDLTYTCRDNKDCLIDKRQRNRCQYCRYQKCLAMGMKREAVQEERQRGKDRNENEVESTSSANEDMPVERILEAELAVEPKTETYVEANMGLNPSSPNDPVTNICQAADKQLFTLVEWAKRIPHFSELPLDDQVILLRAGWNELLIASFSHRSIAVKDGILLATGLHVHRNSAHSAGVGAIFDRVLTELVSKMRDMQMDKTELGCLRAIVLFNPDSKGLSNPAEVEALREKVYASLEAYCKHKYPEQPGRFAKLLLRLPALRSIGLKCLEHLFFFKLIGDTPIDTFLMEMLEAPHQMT
# In short: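 Cells plated at 2,000/well, rested 5 hr at 37 C, pin-dosed with DMSO compound solutions, incubated 16 hr, then loaded with B/G FRET substrate for 2 hr at RT before dual-emission fluorescence reading.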
# [8] = qHTS assay to identify small molecule agonists of the RXR signaling pathway - cell viability counter screen (AID 1159529); further: nearly all actives have a fitted effect of over 50% in size; further: potency means the concentration at half of the fitted maximal effect;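 on activity change, negative = cytotoxicity: HEK 293T cells carrying an RXR-alpha UAS beta-lactamase reporter; series mostly up to about 77 µM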
# In short: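 Steps: seed RXR-alpha-UAS-bla HEK 293T cells in assay medium containing 2% charcoal-stripped FBS; incubate 5 hr; add compounds in DMSO; incubate 16 hr at 37 C; after the bla read, add CellTiter-Glo and read luminescence at 30 min.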
# [9] = qHTS assay to identify small molecule antagonists of the retinoid acid receptor (RAR) signaling pathway - cell viability counter screen (AID 1159551); further: nearly all actives have a fitted effect of over 35% in size
# In short: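 Luminescent ATP quantitation (CellTiter-Glo) gave cell viability in C3RL4 cells exposed to test chemicals for 6 h at 37 C alongside 1 uM final retinol.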
# [10] = molecular target: Nuclear receptor ROR-gamma (Homo sapiens) (UniProt P51449); assay: qHTS assay to identify small molecule antagonists of the retinoid-related orphan receptor gamma (ROR-gamma) signaling pathway (AID 1159521; further: nearly all actives have a fitted effect of over 50% in size; further: potency means the concentration at half of the fitted maximal effect;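 on activity change, negative = inhibition: CHO cells with doxycycline inducible ROR-gamma driving an RORE luciferase reporter; top concentration of the series differs between compounds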)
# In short: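 Cells were plated, rested 4 h at 37 C, exposed to compounds for 2 h, then given 1 uM final doxycycline hyclate to induce RORγ expression. After 16 h, ONE-Glo luminescence from the ROR response element reporter was measured.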
structure (smiles),measurement,setting,value
Cc1cn[nH]c1,Potency,[1],inactive
same,Potency,[2],inactive
same,Potency,[3],inactive
same,Potency,[4],inactive
same,Potency,[5],inactive
same,Potency,[6],inactive
same,Potency,[7],inactive
same,Potency,[8],inactive
same,Potency,[9],inactive
CCN1CCN(c2cc(-c3ccc(F)cc3)c3c(n2)CCCCCC3)CC1,Potency,[1],inactive
same,Potency,[2],inactive
same,Potency,[3],inactive
same,"activity, negative = cytotoxicity",[4],-5.78% [at 19 µM] (inactive)
same,"activity change, negative = inhibition",[10],-6.23% [at 19 µM] (inactive)
same,"viability change, negative = cytotoxic",[5],3.9% [at 15.8 µM] (inactive)
same,activation,[6],6.74% [at 15.8 µM] (inactive)
same,"activity change, negative = cytotoxicity",[8],-22.5% [at 15.8 µM] (inactive)
same,"activity change, negative = cytotoxicity",[9],0.574% [at 19 µM] (inactive)
COc1cccc(CCc2ccccc2OCC(CN(C)C)OC(=O)CCC(=O)O)c1 (configuration not stated),Potency,[1],inactive
same,Potency,[2],inactive
same,Potency,[3],inactive
same,Potency,[4],inactive
same,Potency,[10],7.5 µM (active)
same,Potency,[5],inactive
same,Potency,[6],inactive
same,Potency,[8],inactive
same,Potency,[9],inactive
O=C(O)CCCCCCC(=O)O,Potency,[1],inactive
same,Potency,[2],inactive
same,Potency,[3],inactive
same,Potency,[4],inactive
same,Potency,[10],inactive
same,Potency,[5],inactive
same,Potency,[6],inactive
same,Potency,[7],inactive
same,Potency,[8],inactive
same,Potency,[9],inactive
CC(C(O)c1ccccc1)N(C)CCOC(c1ccccc1)c1ccccc1 (configuration not stated),Potency,[2],inactive
same,Potency,[3],inactive
Cc1ccc(CCn2c3c(c4cc(Cl)ccc42)CN(C)CC3)cn1,Potency,[1],inactive
same,Potency,[2],inactive
same,Potency,[3],inactive
same,Potency,[4],inactive
same,Potency,[10],inactive
same,Potency,[5],inactive
same,Potency,[6],inactive
same,Potency,[8],16.9 µM (active)
same,Potency,[9],inactive
CC1CCCCN1CCCOC(=O)c1ccc(OC2CCCCC2)cc1 (configuration not stated),Potency,[2],inactive
same,Potency,[3],inactive
same,Potency,[4],inactive
same,Potency,[10],11.9 µM (active)
same,Potency,[5],inactive
same,Potency,[9],inactive
CC(=O)Oc1ccc(C2(c3ccc(OC(C)=O)cc3)Oc3ccccc3NC2=O)cc1,Potency,[1],inactive
same,Potency,[2],inactive
same,Potency,[3],inactive
same,Potency,[4],inactive
same,Potency,[10],26.6 µM (active)
same,Potency,[6],inactive
same,Potency,[8],inactive
same,Potency,[9],inactive
CC(=O)Oc1ccc(C2(c3ccc(OC(C)=O)cc3)C(=O)Nc3ccccc32)cc1,Potency,[1],inactive
same,Potency,[2],inactive
same,Potency,[3],inactive
same,Potency,[4],inactive
same,Potency,[10],inactive
same,Potency,[7],inactive
same,Potency,[8],inactive
same,Potency,[9],inactive
CCCCCCCC/C=C\CCCCCCCC(=O)NCc1ccc(O)c(OC)c1,Potency,[1],21.3 µM (active)
same,Potency,[2],inactive
same,Potency,[3],inactive
same,Potency,[4],inactive
same,Potency,[10],inactive
same,Potency,[5],inactive
same,Potency,[7],inactive
same,Potency,[8],inactive
same,Potency,[9],inactive
CN(C)c1ccc(N=Nc2ccccc2C(=O)O)cc1,Potency,[1],inactive
same,Potency,[2],inactive
same,Potency,[3],inactive
same,Potency,[4],13.7 µM (active)
same,Potency,[10],12.2 µM (active)
same,Potency,[9],inactive
CN(C)CCCN1c2ccccc2Sc2ccc(C(F)(F)F)cc21,Potency,[2],inactive
same,Potency,[3],inactive
same,Potency,[4],inactive
same,Potency,[5],inactive
same,Potency,[6],16.9 µM (active)
same,Potency,[9],inactive
CCN(CC)CCOC(=O)C1(C2CCCCC2)CCCCC1,Potency,[1],inactive
same,Potency,[2],inactive
same,Potency,[3],inactive
same,Potency,[8],12 µM (active)
Cc1c(C(=O)O)cccc1[N+](=O)[O-],Potency,[1],inactive
same,Potency,[2],inactive
same,Potency,[3],inactive
same,Potency,[4],inactive
same,Potency,[5],inactive
same,Potency,[9],inactive
C=C[C@](C)(O)CC[C@@H]1[C@@]2(C)CCCC(C)(C)[C@@H]2CC[C@@]1(C)O,Potency,[1],43.6 µM (active)
same,Potency,[2],inactive
same,Potency,[3],inactive
same,Potency,[5],24.5 µM (active)
same,Potency,[8],43.6 µM (active)
Cc1ccc2ccc3cccc4ccc1c2c34,Potency,[2],inactive
same,Potency,[3],inactive
same,Potency,[4],inactive
same,Potency,[5],inactive
same,Potency,[6],inactive
same,Potency,[9],inactive
CNCC[C@H](Oc1cccc2ccccc12)c1cccs1,Potency,[1],8.49 µM (active)
same,Potency,[2],inactive
same,Potency,[3],inactive
same,Potency,[4],inactive
same,Potency,[5],inactive
same,Potency,[8],23.9 µM (active)
CCN(CC)CCNc1ccc(CO)c2sc3ccccc3c(=O)c12,Potency,[2],inactive
same,Potency,[3],inactive
same,Potency,[4],inactive
same,Potency,[5],inactive
same,Potency,[6],inactive
same,Potency,[8],6.01 µM (active)
same,Potency,[9],inactive
CCCCCCCC/C=C\CCCCCCCC(=O)N(C)CC(=O)O,Potency,[2],inactive
same,Potency,[3],54.9 µM (active)
same,Potency,[10],inactive
same,Potency,[5],30.9 µM (active)
CC(CN(C)C)CN1c2ccccc2CCc2ccccc21 (configuration not stated),Potency,[1],inactive
same,Potency,[2],inactive
same,Potency,[3],inactive
same,Potency,[4],inactive
same,Potency,[8],9.52 µM (active)
same,Potency,[9],inactive
CCCCOc1ccc(C(=O)CCN2CCCCC2)cc1,Potency,[1],inactive
same,Potency,[2],inactive
same,Potency,[3],inactive
same,Potency,[4],26.6 µM (active)
same,Potency,[5],inactive
same,Potency,[6],inactive
same,Potency,[9],inactive
CCCCCCCCCCCCCCCC,Potency,[1],inactive
same,Potency,[2],inactive
same,Potency,[3],inactive
same,Potency,[4],inactive
same,Potency,[5],inactive
same,Potency,[6],inactive
same,Potency,[8],inactive
same,Potency,[9],inactive
C(=C/c1ccccc1)/c1ccccc1,Potency,[1],inactive
same,Potency,[2],inactive
same,Potency,[4],inactive
same,Potency,[10],inactive
same,Potency,[5],inactive
same,Potency,[6],inactive
same,Potency,[7],inactive
same,Potency,[8],inactive
same,Potency,[9],inactive
NC(=O)C(=O)N/N=C/c1ccc([N+](=O)[O-])o1,Potency,[1],inactive
same,Potency,[2],inactive
same,Potency,[3],inactive
same,Potency,[10],inactive
same,Potency,[8],inactive
same,Potency,[9],inactive
NC(=O)c1ccccc1N,Potency,[1],inactive
same,Potency,[2],inactive
same,Potency,[3],inactive
same,Potency,[10],inactive
same,Potency,[6],inactive
same,Potency,[7],inactive
same,Potency,[8],inactive
same,Potency,[9],inactive
CCOC(=O)N1CCC(=C2c3ccc(Cl)cc3CCc3cccnc32)CC1,Potency,[1],38.9 µM (active) and inactive
same,Potency,[2],inactive
same,Potency,[3],inactive
same,Potency,[10],6.86 µM (active) and 21.1 µM (active)
same,Potency,[5],inactive
same,Potency,[7],inactive
same,Potency,[8],54.9 µM (active) and inactive
same,Potency,[9],inactive
O=C1OC(OC(=O)c2cccnc2Nc2cccc(C(F)(F)F)c2)c2ccccc21 (configuration not stated),Potency,[1],inactive
same,Potency,[2],inactive
same,Potency,[3],inactive
same,Potency,[4],inactive
same,Potency,[5],inactive
same,Potency,[9],inactive
